# Screening data as filed in PubChem.
# A selection: hits, their analogues and other compounds. The true share with any hit is near 19%.
# TDP1 inh = blocks human tyrosyl-DNA phosphodiesterase 1; Q9NUW8; recombinant TDP1, AlphaScreen DNA substrate cleavage; Potency, µM (series often up to 130 µM), inactives show at the highest dose activity change, negative = inhibition, usual class: inhibitors; hit rate 0.28% among 350,000; AID 485290; further: potency means the concentration at half of the fitted maximal effect; nearly all actives have a fitted effect of over 40% in size
# Target sequence (Q9NUW8 whole entry, looked up): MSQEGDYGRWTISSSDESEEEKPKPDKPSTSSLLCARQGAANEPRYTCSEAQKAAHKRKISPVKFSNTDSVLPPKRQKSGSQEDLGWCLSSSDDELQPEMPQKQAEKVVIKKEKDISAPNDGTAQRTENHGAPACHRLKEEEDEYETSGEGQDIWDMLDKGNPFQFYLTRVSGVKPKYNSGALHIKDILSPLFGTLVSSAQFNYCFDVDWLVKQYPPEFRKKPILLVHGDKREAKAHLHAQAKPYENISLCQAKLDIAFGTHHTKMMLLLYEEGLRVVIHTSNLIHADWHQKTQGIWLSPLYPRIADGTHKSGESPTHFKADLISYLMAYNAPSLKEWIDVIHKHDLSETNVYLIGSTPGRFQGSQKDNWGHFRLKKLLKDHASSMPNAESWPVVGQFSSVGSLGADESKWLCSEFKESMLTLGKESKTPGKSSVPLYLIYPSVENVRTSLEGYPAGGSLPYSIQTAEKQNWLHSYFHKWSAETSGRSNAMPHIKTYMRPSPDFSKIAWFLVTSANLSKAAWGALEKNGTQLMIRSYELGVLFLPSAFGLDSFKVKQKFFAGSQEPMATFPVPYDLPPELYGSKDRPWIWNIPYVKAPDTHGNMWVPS
#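 Recombinant E. coli-expressed Tdp1 (1 nM) preincubated with compound 15 min at RT, then 5'-biotin/3'-phosphotyrosine-FITC DNA substrate (15 nM) added for 5 min. AlphaScreen beads (10 ug/ml) added, 10 min RT; tyrosine-FITC cleavage read as signal loss.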
# Giardia kill = Giardia lamblia killing. Giardia lamblia trophozoite viability. hit rate 0.15% among 340,000. activity change, % at 7.66 µM, hits read low. AID 540267; in the data active means activity change below about -80%; inconclusive means between about -30% and that limit;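 further: parasites exposed to compound for two days anaerobically before the ATP read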
#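 Compounds were tested on trophozoites seeded at 100 cells/well and held 48 hrs at 37 deg C anaerobically. An ATP-based luminescent kit measured the remaining live cells.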
# IL-1B inflam inh = inhibitors of inflammasome signaling (IL-1 beta secretion); THP-1 LPS/ATP IL-1B secretion, AlphaLISA, 16 h; active compounds read low; activity change, % at 57.5 µM; hit rate 4.7% among 360,000; AID 743279; in the data active means activity change below about -50%; inconclusive means mostly about -30% to -49%
#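 THP-1 cells pretreated 1 hr with compounds (up to 57.5 uM final), then stimulated with LPS (250 ng/mL final) plus ATP (1.25 mM final); secreted IL-1B measured by AlphaLISA after 16 hr, decreased signal indicating inhibition.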
# DT40 TDP1 no CPT = qHTS for Inhibitors of human tyrosyl-DNA phosphodiesterase 1 (TDP1): qHTS in cells in absence of CPT | DT40 Tdp1-/- hTDP1 cells, no CPT, ATP luminescence, 48 h | Potency, µM (series often up to 46.2 µM), without a hit: at the top dose activity change, negative = growth inhibition, most hits filed as inhibitors | hit rate 15% among 420,000; further: potency means the concentration at half of the fitted maximal effect; nearly all actives have a fitted effect of over 55% in size
#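 Growth kinetics read by CellTiter-Glo luminescence after ≥48 hr at 37 °C. Cells: DT40 Tdp1-/- stably carrying human TDP1, 400 per well, compound exposure in the absence of CPT (DMSO vehicle).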
# DT40 TDP1 CPT = growth inhibition of DT40 Tdp1-/-;hTDP1 cells with camptothecin (screen for TDP1 inhibitors) | Potency, µM (titrated, usually from 46.2 µM), for inactives: at the top dose activity change, negative = growth inhibition, usual class: inhibitors | AID 686979 | chicken DT40 Tdp1-/-;hTDP1 cells + 20 nM CPT, ATP luminescence, 48 h | hit rate 12% among 420,000; further: potency means the concentration at half of the fitted maximal effect; nearly all actives have a fitted effect of over 55% in size
#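 Cell growth measured by CellTiter-Glo luminescence after a minimum 48 h, 37 C compound exposure with 20 nM CPT in Tdp1-knockout DT40 cells stably expressing hTDP1, seeded 400/well; qHTS titration format.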
# ELG1 DNA repair = inhibitors of ELG1-dependent DNA repair in HEK293T cells | HEK293T ELG1-luciferase reporter, luminescence, 16 h; DNA damage induced by 5-fluorouridine | Potency, µM (titrated, usually from 46.1 µM), for the others: at the top dose activity change, negative = inhibition, actives largely listed as inhibitors | hit rate 2.3% among 330,000; further: potency means the concentration at half of the fitted maximal effect; nearly all actives have a fitted effect of over 55% in size
#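 Cells (2,000 per well) received 5-fluorouridine plus test compound or DMSO and were incubated 16 hr at 37 °C, 5% CO2. Luciferase activity was read by luminescence 30 min after ONE-Glo addition; signal suppression marked inhibition of damage-induced ELG1 function.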
# * marks the source's active call; other numbers are inactive results; i = inactive; ? = inconclusive; / = not tested or not shown; [ ] = dose if it differs, or a comment. Unless noted, the call rests on the fitted dose curve; in most records, active means well fitted curve in the direction sought with a large enough effect; inconclusive means small, poorly fitted or top-dose-only effect, or another doubt; inactive means no such curve, though single readings can be large; an effect the other way counts as inactive or inconclusive. On the % scale 0 is the no-effect control and ±100 the full control effect.
SMILES,TDP1 inh,Giardia kill,IL-1B inflam inh,DT40 TDP1 no CPT,DT40 TDP1 CPT,ELG1 DNA repair
CC(C)COc1ccc(C(=O)N(Cc2ccco2)C2CCS(=O)(=O)C2)cc1 (stereo not given),5%,-11,2,16µM*,?,?
COc1ccc(Nc2nnc(SCC(=O)N(CC(C)C)C3CCS(=O)(=O)C3)s2)cc1 (stereo not given),/,/,-20,18µM*,?,/
O=C(CCN1CCOCC1)Nc1cc(C(=O)Nc2ccc(Cl)cc2)ccc1N1CC2CC(C1)c1cccc(=O)n1C2 (stereo not given),4%,-7,-63*,-26%,?,?
COc1ccc(-c2nc3c(Cl)cc(C(F)(F)F)cn3c2Cc2cccc(F)c2)cc1OC,/,/,?,18µM*,23µM*,/
COC(=O)c1c(NC(=O)CCCOc2cccc(C)c2)sc2c1CCC2,5%[12.3 µM],/,/,-4%,-8%,/
Cc1ccccc1OCC(=O)Nc1ccc2c(c1)n(C)c(=O)n2C,-8%,6,-24,15µM*,?,2%
Cc1ccc(C(=O)N2CCC(C)CC2)cc1NC1=NC2CS(=O)(=O)CC2S1 (stereo not given),/,-5,-12,-5%,-22%,21%
COc1cc(-c2noc(C)c2-c2ccc(N(C)C)nc2)cc(OC)c1OC,/,9,81,0.037µM*,0.13µM*,9%
Cc1cc(C)nc(-c2cccc3c2OC(CNC(=O)c2ccc(Cn4nc(C)cc4C)cc2)C3)n1 (stereo not given),/,/,/,-22%,26%[9.04 µM],/
CN(CC(=O)Nc1ncn[nH]1)S(=O)(=O)c1ccc(Br)cc1,5%,-19,5,-5%,4%,-6%
COc1ccc(C(=O)NCCS(=O)(=O)N2CCOCC2)cc1,/,-2,3,11%,-6%,-1%
CCN(c1ccccc1)S(=O)(=O)c1cccc(C(=O)NCC(c2ccco2)N2CCCCC2)c1 (stereo not given),/,-2,-55*,16µM*,?,/
COc1ccc(C(=O)OCCOc2cccc(Cl)c2)cc1S(=O)(=O)N1CCOCC1,2%,-24,i,?,?,?
Cc1cccc(OCCNc2cc(N3CCN(C)CC3)ccc2[N+](=O)[O-])c1,7%,7,?,23µM*,?,-6%
CCOC(=O)CSc1ccc(-c2nc3ccccc3[nH]2)cn1,2%,-5,-82*,?,?,0%
CCOC(=O)c1c(NC(=O)c2ccc(C)cc2)sc2c1CCCCC2,0%[2.28 µM],/,/,5%,10%,/
O=C(Nc1ccc(-c2csc(Nc3ccc(Cl)cc3)n2)cc1)c1ccccc1,0%,11,12,?,?,18%
CC(=O)NC1=NN(C(C)=O)C(c2ccc(F)cc2)S1 (stereo not given),5%,5,42,-33%,2.6µM*,?
CN(C)c1ccc(CNC(=O)Cn2c(=O)oc3cc(S(=O)(=O)NCc4ccccc4)ccc32)cc1,7%,/,/,?,?,/
Cc1ccc(C)c(NC(=O)CSc2nnc(-c3cc4occc4n3C)n2-c2ccccc2C)c1,4%,/,/,?,?,/
COc1ccc(N2CCN(C(CNC(=O)c3ccc(C)cc3)c3ccc4c(c3)OCO4)CC2)cc1 (stereo not given),7%,/,/,5.8µM*,8.2µM*,/
O=C(CSc1nccn1-c1cccc(Cl)c1)NO,0%,-4,0,-23%,?,7%
CN(C)CCOc1ccc(-c2c(-c3ccccc3)sc3ccccc23)cc1,13%,-12,?,6.5µM*,10µM*,?
CN(C)C(=O)CCc1ccc2c3c([nH]c2c1)[C@]1(CCC2CCCC2)[C@@H](C(=O)N2CCOCC2)C[C@H](CC(=O)NC(C)(C)C)C(=O)N1CC3,0%[56.1 µM],-5,-6,?,-24%,1%
COc1ccc(NCc2nc3ccccc3n2CCOc2ccccc2C)cc1,15%,/,/,?,18µM*,/
SMILES,TDP1 inh,Giardia kill,IL-1B inflam inh,DT40 TDP1 no CPT,DT40 TDP1 CPT,ELG1 DNA repair
Cc1oc2ccc(O)c(CN3CCN(C)CC3)c2c1C(=O)Nc1cccc(C(F)(F)F)c1,0%,/,/,?,15µM*,/
CN(C)S(=O)(=O)c1ccc(N2CCCC2)c(C(=O)N2CCN(c3ccc([N+](=O)[O-])cc3)CC2)c1,7%,?,-7,?,-23%,?
CN1OC[C@@H]2CN(Cc3ccc4c(c3)OCO4)[C@H](c3ccc(N4CCCCC4)cc3)C[C@@H]21,/,/,-14,?,?,/
COc1ccc(C2CC(c3cccc(Br)c3)=NN2c2ccc(S(N)(=O)=O)cc2)cc1 (stereo not given),-9%[56.1 µM],-2,0,?,26µM*,-15%
COc1ccc(N2CCN(C(=O)c3ccc(CNS(=O)(=O)c4cccc(OC)c4)cc3)CC2)cc1,7%,17,-84*,23µM*,9.2µM*,-14%
Cc1nn(-c2ccccn2)c2c1C(=O)C(Br)CC2 (stereo not given),?,-4,-106*,3.7µM*,5.2µM*,1%
Oc1ccccc1C(=S)N1CCN(C(=S)c2ccccc2O)CC1,/,10,-9,-7%,-6%,0%
O=C(Nc1cc(S(=O)(=O)N2CCOCC2)ccc1N1CCCCC1)c1cc(-c2ccccn2)nc2ccccc12,-10%,-4,-11,?,?,9%
CCOC(=O)c1cc(-c2ccccc2)sc1NC(=O)c1ccc(OC)cc1,1%,-10,-14,?,7.3µM*,11%
CC1Cc2nc(SCC(=O)N3CCc4ccccc43)n(C)c(=O)c2S1 (stereo not given),6%,-15,18,23µM*,?,-23%
O=C(Nc1nc2c(s1)CCCC2)c1ccc(Br)o1,4%,-14,-18,15µM*,?,?
CCc1ccc(NC(=O)C2=CC(c3ccc(OC)c(OC)c3)=NS(=O)(=O)N2C)cc1,/,-1,-13,18µM*,12µM*,13µM*
CCN(CC)C(=O)C1CCC(CNS(=O)(=O)c2cccc3nsnc23)CC1 (stereo not given),2%,-4,20,-2%,1%,-2%
COc1ccc(Cl)cc1NC(=O)c1cc(C)nn1-c1ccccc1,6%,/,/,?,?,/
CC1CCCCC1NC(=O)c1cccc(S(=O)(=O)N2CCN(Cc3ccccc3)CC2)c1 (stereo not given),1%,0,3,21µM*,16µM*,-18%
Cc1cc(C(=O)O/N=C(\N)c2ccc(C(C)(C)C)cc2)no1,-3%,8,-21,-18%,-15%,?
Cc1ccc(-n2nc(C)c3c(C)cc(=O)n(CC(=O)Nc4cccc(C)c4C)c32)cc1,8%,/,/,1.2µM*,-8%,/
CC(C)C1=NN(C(=O)c2ccccc2)C(O)(C(C)(C)C)C1 (stereo not given),6%,-8,6,6.5µM*,?,?
O=C(CC1S/C(=N/N=C/c2cccs2)NC1=O)Nc1ccc(Cl)cc1 (stereo not given),2%,6,12,-2%,-14%,-3%
